These results are taken from PubChem BioAssay (Tox21).

Results filed as inconclusive are left out. A structure can be active in one record and inactive in another. The source made the active and inactive calls. Unless noted, the call rests on the fitted dose curve; in most records, active means well fitted curve in the direction sought with a large enough effect in the repeat runs; inconclusive means weak or mixed curves; inactive means no such curve, though single readings can be large; an effect the other way counts as inactive or inconclusive.

Assay [1] can be described thus: qHTS RealTime-Glo MT Cell Viability Assay in HEK293 cells - 0 hour (AID 1224880). Further: top concentration of the series differs between compounds; nearly all actives have a fitted effect of over 45% in size. An outline of the steps: (§1)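 Measured as luminescence from the same continuously cultured HEK293 wells at successive time points (0, 8, 16, 24, 32, 40 h) after compound addition. Reagent present from seeding; dosing at 5 h; incubation 37 C.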
In general terms: In qHTS, concentration-response curves come from the screen itself.

A short description of assay [2]: A CellTox Green Cytotoxicity Assay to monitor cytotoxicity in HepG2 cells - 0 hour (AID 1224882). Further: nearly all actives have a fitted effect of over 35% in size. Further: potency means the concentration at half of the fitted maximal effect. The method in brief:
(§2)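 Fluorescent DNA-binding dye, 600 HepG2 cells/well, 5 h preincubation then compound in DMSO; same plates read at 0–40 h, 37 C.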

A short description of assay [3]: A CellTox Green Cytotoxicity Assay to monitor cytotoxicity in HepG2 cells - 32 hour (AID 1224883). Further: nearly all actives have a fitted effect of over 50% in size. Further: potency means the concentration at half of the fitted maximal effect. The method in brief:
as §2

A short description of assay [4]: A CellTox Green Cytotoxicity Assay to monitor cytotoxicity in HEK293 cells - 8 hour (AID 1224884). Further: nearly all actives have a fitted effect of over 35% in size. An outline of the steps:
(§3)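 Homogeneous no-lysis format: HEK293 cell suspension mixed with CellTox Green reagent, seeded, incubated 5 h at 37 C/5% CO2, then dosed by pintool with compound in DMSO.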

Assay [5] is described as follows: qHTS RealTime-Glo MT Cell Viability Assay in HepG2 cells - 16 hour (AID 1224885). Further: nearly all actives have a fitted effect of over 50% in size. The method in brief:
(§4)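 Cell number in HepG2 cultures estimated from NanoLuc luminescence generated by metabolic reduction of a prosubstrate by living cells. The homogeneous, nonlytic format allowed repeated reads at 0, 8, 16, 24, 32 and 40 h of compound exposure.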

Assay [6] in a line: qHTS RealTime-Glo MT Cell Viability Assay in HEK293 cells - 24 hour (AID 1224886). Further: top concentration of the series differs between compounds; nearly all actives have a fitted effect of over 50% in size. An outline of the steps:
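Homogeneous bioluminescent viability format in HEK293 cells (600 cells/well). Following 5 h at 37 C/5% CO2, 23 nL compound was pintooled; the signal was measured repeatedly during 40 h incubation.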

Assay [7] in a line: qHTS RealTime-Glo MT Cell Viability Assay in HEK293 cells - 8 hour (AID 1224887). Further: top concentration of the series differs between compounds; nearly all actives have a fitted effect of over 50% in size. The method in brief: as §1
The nature of assay [8]: A CellTox Green Cytotoxicity Assay to monitor cytotoxicity in HEK293 cells - 16 hour (AID 1224888). Further: nearly all actives have a fitted effect of over 35% in size. An outline of the steps:
as §3

Assay [9] in a line: qHTS RealTime-Glo MT Cell Viability Assay in HepG2 cells - 0 hour (AID 1224889). Further: nearly all actives have a fitted effect of over 50% in size. The method in brief: as §4
Assay [10] in a line: A CellTox Green Cytotoxicity Assay to monitor cytotoxicity in HepG2 cells - 8 hour (AID 1224890). Further: nearly all actives have a fitted effect of over 45% in size. Further: potency means the concentration at half of the fitted maximal effect. An outline of the steps:
as §2

Assay [11] is described as follows: qHTS assay to identify small molecule antagonists of the estrogen receptor alpha (ER-alpha) signaling pathway using the BG1 cell line in the presence of 0.1 nM 17-beta-estradiol - cell viability counter screen (AID 1259241). Further: nearly all actives have a fitted effect of over 40% in size. The method in brief:
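CellTiter-Fluor read (30 min, 37C) on ER-alpha/ERE-luc VM7Luc4E2 cells; 22 hr compound treatment; agonist 0.1 nM E2 final; same-well multiplex.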

Assay [12] is described as follows: qHTS assay to identify small molecule antagonists of the androgen receptor (AR) signaling pathway using the MDA cell line in the presence of 0.5 nM R1881 - cell viability counter screen (AID 1259242). Further: nearly all actives have a fitted effect of over 45% in size. An outline of the steps: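 Human breast carcinoma MDA-kb2 cells, cultured without CO2, receive compounds alongside 0.5 nM (final) R1881 agonist. After 16 hr at 37C, viability is taken as live-cell protease signal.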

In assay [13] the target is Estrogen receptor (Homo sapiens) (UniProt P03372). The assay is described as follows: qHTS assay to identify small molecule antagonists of the estrogen receptor alpha (ER-alpha) signaling pathway using the BG1 cell line in the presence of 0.1 nM 17-beta-estradiol (AID 1259244). Further: nearly all actives have a fitted effect of over 50% in size. Further: potency means the concentration at half of the fitted maximal effect. An outline of the steps:
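Seeding of stripped-serum-adapted VM7Luc4E2 cells, 24 h attachment, compound transfer, then 0.1 nM final 17beta-estradiol; after 22 h incubation, ONE-Glo reagent and luminescence reading.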

Assay [14] can be described thus: qHTS assay to identify small molecule HDAC inhibitors (AID 1259364).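 Further: wild-type HCT-116 cells with endogenous class I/II HDAC activity; top concentration of the series differs between compounds; nearly all actives have a fitted effect of over 45% in size.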 The method in brief: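 After a 2 hr compound incubation (37C, 5% CO2), HCT-116 cells seeded at 1,500/well the day before received HDAC-Glo reagent; signal read as luminescence after 30 min at room temperature.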
Assay [15] can be described thus: qHTS assay to identify small molecule agonists of the sonic hedgehog signaling (Shh) pathway - cell viability counter screen (AID 1259366). Further: nearly all actives have a fitted effect of over 50% in size. An outline of the steps: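 Fluorescence from CellTiter-Fluor reports live cells in this counter screen. NIH/3T3-derived Gli1-Luc reporter cells receive test compounds for 24hr at 37C; reagent goes in at 23hr.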
The nature of assay [16]: qHTS assay to identify small molecule antagonists of the sonic hedgehog signaling (Shh) pathway - cell viability counter screen (AID 1259367). Further: nearly all actives have a fitted effect of over 55% in size. The method in brief:
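Tox21 library chemicals were tested on a Gli1-Luc NIH/3T3 clone (2,000 cells/well) stimulated by conditioned medium; viability was quantified as fluorescence from CellTiter-Fluor reagent added at 23 hr.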

Assay [17] is described as follows: qHTS assay to identify small molecule phospholipidosis (PLD) inducers (AID 1259344; active means well fitted curve in the direction sought with a large enough effect; an effect the other way counts as inactive or inconclusive). An outline of the steps:
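Image-based: LipidTOX Red pit count/intensity per well and per cell; HepG2, 24 h compound at 37 C, PFA fixation, Hoechst counterstain.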

Assay [18] is described as follows: qHTS assay to identify small molecule HDAC inhibitors - cell viability counter screen (AID 1259365). An outline of the steps:
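To flag cytotoxic hits, 1,500 wild-type HCT-116 cells per well, plated the day before, receive test compounds for 2hr at 37 C before CellTiter-Glo reagent and a luminescence read.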

Sequence of Estrogen receptor (Homo sapiens) (P03372 whole entry, looked up): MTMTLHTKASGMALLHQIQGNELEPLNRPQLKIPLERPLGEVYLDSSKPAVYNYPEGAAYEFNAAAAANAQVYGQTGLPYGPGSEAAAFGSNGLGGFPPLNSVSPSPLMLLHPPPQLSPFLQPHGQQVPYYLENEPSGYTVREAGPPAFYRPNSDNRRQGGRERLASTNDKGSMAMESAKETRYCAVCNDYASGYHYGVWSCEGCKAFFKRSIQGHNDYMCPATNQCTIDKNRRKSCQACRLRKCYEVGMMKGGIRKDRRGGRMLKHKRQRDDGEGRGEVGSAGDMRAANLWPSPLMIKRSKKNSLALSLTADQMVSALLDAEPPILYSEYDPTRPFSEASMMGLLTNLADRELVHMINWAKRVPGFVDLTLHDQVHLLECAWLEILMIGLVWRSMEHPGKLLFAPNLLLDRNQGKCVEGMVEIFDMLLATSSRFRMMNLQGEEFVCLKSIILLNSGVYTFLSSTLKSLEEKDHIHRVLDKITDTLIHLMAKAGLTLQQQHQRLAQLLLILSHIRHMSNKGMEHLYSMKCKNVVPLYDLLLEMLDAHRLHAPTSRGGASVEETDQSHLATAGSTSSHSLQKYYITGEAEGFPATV

Consider `Cc1cc(Cl)ccc1OC(C)C(=O)O` (stereo unspecified), for which the compound was classed as inactive in assay [1], in assay [5], in assay [6], in [7], in assay [9] and in assay [11]. Also, the result in assay [12] was inactive. The Potency result in assay [2], in [3], in assay [4], in assay [8], in [10] and in assay [13] was “inactive” in each case. For the same compound, the Potency entry in assay [14], in assay [15] and in assay [16] was “inactive” each time.
`CN(C)NC(=O)CCC(=O)O`: the call in assay [1], in assay [5], in assay [6], in assay [7], in assay [9] and in [11] was inactive. In addition, the outcome in assay [12] was inactive. Besides, the Potency result in assay [2], in assay [3], in assay [4], in assay [8], in assay [10] and in assay [14] was “inactive” in each case. Moreover, the Potency result in assay [15] and in [16] was “inactive” in each case.
`CN1C(=O)CCS(=O)(=O)C1c1ccc(Cl)cc1` (stereo unspecified): the call in [1], in assay [5], in assay [6], in assay [7], in assay [9] and in assay [11] was inactive. Also, the result in assay [12] and in [18] was inactive. The Potency entry in assay [2], in [3], in [4], in [10], in assay [17] and in assay [14] was “inactive” each time. Moreover, the Potency result in assay [15] and in [16] was “inactive” throughout.
`CCOP(=S)(OCC)Oc1ccc([N+](=O)[O-])cc1`: the compound was called inactive in [1], in assay [5], in assay [6], in assay [7], in assay [9] and in assay [11]. In addition, in assay [12], the result was inactive. The Potency entry in assay [2], in assay [3], in [4], in assay [10], in assay [14] and in [15] was “inactive” throughout. In [16], the Potency result was “inactive”.
In the case of `N#Cc1cccc(C#N)c1`, the compound was called inactive in assay [1], in assay [5], in assay [6], in assay [7], in assay [9] and in [11]. Also, the outcome in [12] and in assay [18] was inactive. For the same compound, the Potency entry in assay [2], in assay [3], in assay [4], in assay [8], in assay [10] and in assay [14] was “inactive” each time. Besides, the Potency entry in [15] and in assay [16] was “inactive” each time.
As to `O=[N+]([O-])c1ccc(Cl)cc1`, the compound was called inactive in assay [1], in assay [5], in assay [6], in [7], in assay [9] and in assay [11]. The outcome in assay [12] was inactive. Moreover, the Potency result in assay [2], in [3], in assay [4], in [10], in assay [14] and in [15] was “inactive” throughout. In addition, in [16], the Potency entry is “inactive”.
As for `[N-]=[N+]=CC(=O)OC[C@H](N)C(=O)O`, the outcome in assay [1], in [5], in assay [6], in [7], in assay [9] and in assay [11] was inactive. Besides, the outcome in [12] was inactive. For the same compound, the Potency in [2] was 34.7 µM (active) and inactive; in [3], 38.9 µM (active) and inactive; in assay [10], 38.9 µM (active) and inactive. Further, the Potency result in assay [4], in [17], in assay [14], in assay [15] and in assay [16] was “inactive” throughout.
Consider `Nc1cccc(Cl)c1`, for which the compound was classed as inactive in assay [1], in assay [5], in assay [6], in [7], in assay [9] and in assay [11]. The result in [12] and in assay [18] was inactive. In addition, the Potency entry in [2], in assay [3], in [4], in [10], in assay [13] and in [14] was “inactive” throughout. Also, the Potency result in [15] and in assay [16] was “inactive” each time.
Turning to `Cl[C@H]1OCCO[C@@H]1Cl`, the call in assay [1], in [5], in assay [6], in [7], in assay [9] and in [11] was inactive. Besides, the result in assay [12] and in [18] was inactive. Further, the Potency entry in [2], in assay [3], in [4], in assay [8], in assay [10] and in assay [14] was “inactive” in each case. Moreover, the Potency result in [15] and in assay [16] was “inactive” throughout.
Take `CCCOC(=O)c1ccccc1C(=O)OCCC`: the result in [1], in [5], in [6], in assay [7], in assay [9] and in [11] was inactive. For the same compound, the outcome in [12] and in [18] was inactive. Also, the Potency result in assay [2], in [3], in [4], in [8], in [10] and in [13] was “inactive” in each case. Further, the Potency entry in assay [14], in assay [15] and in assay [16] was “inactive” each time.
Take `C=C(C)C(=O)OCC(CC)CCCC` (stereo unspecified): the compound was called inactive in [1], in [5], in assay [6], in [7], in assay [9] and in assay [11]. Further, the result in [12] was inactive. The Potency entry in assay [2], in assay [3], in assay [4], in assay [8], in assay [10] and in assay [14] was “inactive” throughout. The Potency entry in [15] and in assay [16] was “inactive” in each case. Moreover, the Potency in assay [13] was 22.1 µM (active) and inactive.
On to `CC(=O)/C=C/c1ccccc1`, for which the compound was called inactive in assay [1], in [5], in assay [6], in assay [7], in [9] and in assay [11]. Besides, the outcome in assay [12] was inactive. In addition, the Potency result in assay [2], in assay [3], in assay [4], in assay [8], in assay [10] and in assay [14] was “inactive” throughout. Besides, the Potency result in assay [15] and in assay [16] was “inactive” throughout.
